# Test results: PubChem BioAssay (NCI)
# This is part of a sample that, as a whole, favours compounds with a hit. Of some 83,000 tested, about 20% had one in any assay.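 Cell lines were cultured in 96-well plates, exposed to a single compound concentration, and assessed for percent growth 48 hours later.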 Unmarked numbers belong to inactive results. The source made the active and inactive calls. The calls were made as follows: active = growth percent below 10; inactive = the rest.
# Tests used:
# Test in all cases: NCI-60 one-dose screen, 48 h (100 = growth as untreated, 0 = no growth, -100 = all killed)
# Conditions in all cases: 10 µM unless noted
# [1] = system: T-47D breast
# [2] = system: BT-549 breast
# [3] = system: MCF7 breast
# [4] = system: HCT-116 colon
# [5] = system: HCC-2998 colon
# [6] = system: KM12 colon
# [7] = system: SW-620 colon
# [8] = system: MDA-MB-435 melanoma
Compound,growth [1],growth [2],growth [3],growth [4],growth [5],growth [6],growth [7],growth [8] [%]
O=C(Nc1cccc(-c2nc(-c3ccc(NC(=O)c4cccs4)cc3Cl)no2)c1)Nc1ccc(NC(=O)C2CC2)c(C(F)(F)F)c1,-50.2% (active),-19.1% (active),-40% (active),1.27% (active),-55% (active),-65.5% (active),–,–
CCOC(=O)Nc1ccc(-c2nc(-c3cccc(O)c3)c(-c3ccnc(Br)c3)[nH]2)cc1,14%,35.4%,13.9%,19.2%,56.2%,22.3%,28.2%,–
C#C[C@]1(O)CC[C@H]2[C@@H]3CC=C4c5sc(-c6ccccn6)nc5CC[C@]4(C)[C@H]3CC[C@@]21C,85.3%,59.8%,49.3%,62%,92.5%,85.7%,74.2%,–
CCCCSc1nnc(-c2ccc(-c3ccc(Cl)cc3)nc2C)o1,92.8%,–,85.8%,98%,100%,103%,101%,102
CCN(CC)Cc1c(-c2cccc(OC(F)(F)F)c2)[nH]c2ccc(N3CCCC3)cc2c1=O,103%,87.7%,78.4%,101%,87%,95.9%,92.3%,–
CCC(=O)Nc1ccc(-c2nc(-c3cccc(O)c3)c(-c3ccnc(Br)c3)[nH]2)cc1,26.4%,74.1%,13.3%,55.9%,95.8%,58.9%,84.7%,–
O=C(Nc1cccc(-c2nc(-c3ccc(NC(=O)c4cccnc4)cc3Cl)no2)c1)Nc1ccc(NC(=O)C2CC2)c(C(F)(F)F)c1,-51.1% (active),-39.5% (active),-66.8% (active),-52.8% (active),-69.6% (active),-63.9% (active),-59.9% (active),–
CC(=O)Nc1ccc(NC(=O)Nc2cccc(-c3nc(-c4ccc(NC(=O)c5cccs5)cc4Cl)no3)c2)cc1C(F)(F)F,-59.4% (active),-26.7% (active),-58.1% (active),-22.2% (active),-65.1% (active),-50.1% (active),-51.3% (active),–
O=S(=O)(Nc1cc(Cl)c(F)c(Cl)c1)c1ccc(-c2cnc(C3CC3)o2)cc1,29.8%,66.8%,20.2%,27.3%,67.4%,26.1%,23.8%,–
C#CCOc1ccc(/C=N/Nc2nc(-c3cc4cc(Br)cc(Br)c4oc3=O)cs2)cc1,88.6%,–,65.9%,91.8%,108%,88%,104%,91.8
O=S(=O)(Nc1ccc(-c2nc(-c3cccc(O)c3)c(-c3ccnc(Br)c3)[nH]2)cc1)c1ccccc1,1.01% (active),51.9%,7.26% (active),27%,32.4%,21.5%,49.8%,–
O=S(=O)(Nc1ccc(I)c(Cl)c1)c1ccc(-c2cnc(C3CC3)o2)cc1,26.9%,57.1%,17%,26.6%,59.1%,32%,15.3%,–
CC(=O)Nc1nc2c(s1)C1=CC[C@H]3[C@@H]4CC[C@H](C(C)=O)[C@@]4(C)CC[C@@H]3[C@@]1(C)CC2,68%,62.3%,20.6%,60.4%,96.9%,47.7%,82.3%,–
COc1ccc(Oc2ccc(C3CC(c4cc(OC)c(OC)c(OC)c4)=NN3C(C)=O)cc2)cc1 (centres undefined),9.08% (active),45.5%,10.1%,19.5%,42.2%,27.5%,46.9%,–
C#C[C@]1(O)CC[C@H]2[C@@H]3CC=C4c5sc(-c6cccc(F)c6)nc5CC[C@]4(C)[C@H]3CC[C@@]21C,65.4%,96.3%,66.7%,80.6%,85.2%,75.6%,89.7%,–
CNC(=O)c1cc(Oc2ccc3nc(NC(=O)c4ccc(CN5CCN(C)CC5)c(C(F)(F)F)c4)sc3c2)ccn1,38%,–,28.9%,31.7%,70.5%,46.8%,11.4%,53.9
CC(C)C(=O)Nc1ccc(-c2nc(-c3cccc(O)c3)c(-c3ccnc(Br)c3)[nH]2)cc1,7.84% (active),60.5%,11.7%,53.4%,67.9%,43.3%,43.2%,–
C#C[C@]1(O)CC[C@H]2[C@@H]3CC=C4c5sc(-c6ccc(OC)cc6)nc5CC[C@]4(C)[C@H]3CC[C@@]21C,73.6%,47%,27.6%,59.9%,90.1%,60%,51.3%,–
O=C(Nc1ccc(-c2nc(-c3cccc(O)c3)c(-c3ccnc(Br)c3)[nH]2)cc1)c1ccccc1,-6.8% (active),40.6%,0.42% (active),18.1%,26.3%,12.9%,10.5%,–
CC1=C2C(=C[C@@](C)(COS(N)(=O)=O)[C@@H]2O)C(=O)[C@](C)(O)C12CC2,71.8%,60.2%,61.7%,70%,61.7%,99.5%,85.3%,–
COC(=O)Nc1ccc(-c2nc(-c3cccc(O)c3)c(-c3ccnc(Br)c3)[nH]2)cc1,34.7%,66.1%,14.6%,49.7%,84.7%,50.7%,70.3%,–
C#C[C@]1(O)CC[C@H]2[C@@H]3CC=C4c5sc(C6CCOCC6)nc5CC[C@]4(C)[C@H]3CC[C@@]21C,57.8%,77.6%,75.6%,64.4%,84.3%,59.8%,85.5%,–
C#CCOc1ccc(/C=N/Nc2nc(-c3cc(Cl)ccc3Cl)cs2)cc1,37.4%,–,9.62% (active),86.6%,95.8%,72.5%,93.9%,102
COC(=O)c1c(C(=O)OC)c2n(CC(=O)Nc3cccc4cccnc34)c3ccccc3n2c1C(=O)c1ccc(C)cc1,83.4%,110%,93.4%,49.5%,103%,109%,–,–
O=C(C[n+]1ccnc2ccccc21)c1ccc(O)c(O)c1,45%,51.7%,12.5%,7.08% (active),81.2%,82.3%,24%,–
O=S(=O)(Nc1ccc(C2CC2)cc1)c1ccc(-c2cnc(C3CC3)o2)cc1,51.5%,76.3%,33.3%,48.5%,91.1%,48.3%,33.8%,–
O=S(=O)(Nc1ccc2c(c1)OC(F)(F)O2)c1ccc(-c2cnc(C3CC3)o2)cc1,31.6%,52.1%,19.9%,23.7%,72.8%,30.9%,23.7%,–
CN(c1ccc(Cl)cc1)S(=O)(=O)c1ccc(-c2cnc(C3CC3)o2)cc1,58.9%,35.1%,15%,10.6%,22.7%,8.94% (active),25.8%,–
